# Measurements: PubChem BioAssay (Tox21)
# Results filed as inconclusive are left out. Entries that show only a call come without a potency. Values without a mark were called inactive. Active and inactive are the calls of the source. Calls come from the whole dose curve; as a rule, active = well fitted cell-killing curve with a large enough effect in the repeat runs; inconclusive = weak or mixed curves; inactive = flat fitted curve, though single readings scatter.
# Test: qHTS assay to identify small molecule antagonists of the TGF-beta/Smad signaling pathway - cell viability counter screen (AID 1346824); note: nearly all actives have a fitted effect of over 50% in size
# Conditions: SBE-bla HEK293T viability, CellTiter-Glo luminescence; series mostly up to 76.8 µM; viability change, negative = cytotoxic: at the top concentration
# Text: U.S. Tox21 Program National Center for Advancing Translational Sciences [NCATS] NIH Chemical Genomics Center [NCGC] U.S. Environmental Protection Agency [EPA] National Institutes of Environmental Health Sciences [NIEHS] National Toxicology Program [NTP] U.S. Food and Drug Administration [FDA] Tox21 Assay Overview: Transforming growth factor beta (TGF-beta) superfamily consists of a large number of structurally related dimeric proteins that act as hormones or local mediators in regulating a wide range of biological functions. This superfamily includes TGF-betas themselves, the bone morphogenetic proteins (BMPs) and the activins. These ligands induce oligomerization of serine/threonine receptor kinases and phosphorylate the cytoplasmic signaling molecules of Smad protein family. CellSensor SBE-bla HEK 293T cell line (Life Technologies, Carlsbad, CA), responsive to TGF-beta was used to screen Tox21 10K compound library for identification of agonists/antagonists of the Smad signaling pathway. This cell line contains a beta-lactamase reporter gene under control of the Smad binding element (SBE) stably integrated into HEK 293T cells. Also cytotoxicity of the compounds was tested in parallel by measuring the cell viability using CellTiter-Glo assay system in the same wells.
# Tox21 Assay Protocol Summary: SBE-bla HEK 293T cells were dispensed at 4,000/well in 5 uL of assay medium into black wall/clear-bottom 1536-well plates using a Multidrop Combi (ThermoFisher Scientific, Waltham, MA) dispenser. After the assay plates were incubated at 37 C and 5% CO2 for an overnight, 23 nL of compounds dissolved in DMSO, positive controls or DMSO only was transferred to the assay plate by a Pintool station (Kalypsys, San Diego, CA). Compound transfer was followed by the addition of 1 uL of 0.25 ng/mL TGF-beta1 or assay buffer using two separate tips of Flying Reagent Dispenser (FRD, Aurora Discovery, San Diego, CA). The assay plates were incubated at 37 C and 5% CO2 for 5 hr. One uL of LiveBLAzer B/G FRET substrate (Life Technologies) was added using a Flying Reagent Dispenser (FRD, Aurora Discovery, San Diego, CA) and the plates were incubated at room temperature for 2 hr. Fluorescence intensity (405 nm excitation, 460 nm and 530 nm emissions) was measured using an Envision plate reader (PerkinElmer, Shelton, CT). For cytotoxicity read, 4 uL of CellTiter-Glo reagent (Promega Corporation, Madison, WI) was added to each well of the assay plates using FRD. After 30 min incubation at room temperature, the luminescence intensity was measured using ViewLux plate reader (PerkinElmer).
SMILES,Potency,"viability change, negative = cytotoxic [%]"
Cc1ccc(S(=O)(=O)NCl)cc1,inactive,–
COC(=O)CC(=O)OC,inactive,–
Cc1ccc(C(C)(C)C)c(O)c1,inactive,–
CCc1cccc2c3c([nH]c12)C(CC)(CC(=O)O)OCC3 (stereo not given),inactive,–
Nc1ccc2c(c1)C(=O)c1ccccc1C2=O,inactive,–
[Na+],inactive,–
O=C1OC2(c3ccccc31)c1cc(I)c(O)c(I)c1Oc1c2cc(I)c(O)c1I,inactive,–
CC(C)(Oc1ccc(Cl)cc1)C(=O)O,inactive,–
COc1ccc(-c2coc3cc(O)cc(O)c3c2=O)cc1,inactive,–
CCC(Cc1c(I)cc(I)c(N)c1I)C(=O)O (stereo not given),inactive,–
OCCNCCO,–,3.83
CN1CCOCC1,inactive,–
C[N+](C)(C)CCO,inactive,–
O=C(O)COCCN1CCN(C(c2ccccc2)c2ccc(Cl)cc2)CC1 (stereo not given),inactive,–
Oc1c(Cl)ccc(Cl)c1Cl,inactive,–
Cc1ccc2c(c1)C(=O)OC2=O,inactive,–
c1ccc2ncccc2c1,inactive,–
ClC/C=C/CCl,inactive,–
O=C(O)c1cc(=O)[nH]c(=O)[nH]1,inactive,–
CNC[C@H](O)c1ccc(O)c(O)c1,inactive,–

SMILES,Potency,"viability change, negative = cytotoxic [%]"
C=CC(=O)OCCCC,inactive,–
C=CCOC(=O)C(=C)C,inactive,–
CCCCCCCCCCCCCO,inactive,–
NCCN,inactive,–
C=CC(C)(O)CCC=C(C)C (stereo not given),inactive,–
CC(=O)[C@H]1CC[C@H]2[C@@H]3CC=C4C[C@@H](O)CC[C@]4(C)[C@H]3CC[C@]12C,inactive,–
CC(=O)Oc1c(C)c(C)c2c(c1C)CC[C@@](C)(CCC[C@H](C)CCC[C@H](C)CCCC(C)C)O2,inactive,–
O=C(CCCN1CCC(O)(c2ccc(Cl)cc2)CC1)c1ccc(F)cc1,inactive,–
C=C[C@@]1(C)CC(=O)[C@]2(O)[C@@]3(C)[C@@H](O)CCC(C)(C)[C@@H]3[C@H](O)[C@H](OC(C)=O)[C@@]2(C)O1,inactive,–
CC(C)[N+](C)(CCOC(=O)C1c2ccccc2Oc2ccccc21)C(C)C,inactive,–
CCCCCC=O,inactive,–
CC(C)[C@@H]1CC[C@@H](C)CC1=O,inactive,–
Nc1cc(Cl)c(N)c(Cl)c1,inactive,–
Nc1ccc(O)c(N)c1,inactive,–
Cc1ccc(N)c([N+](=O)[O-])c1,inactive,–
COc1ccc2nc(N)sc2c1,inactive,–
CC(=O)[C@@]1(O)CC[C@H]2[C@@H]3C[C@H](C)C4=CC(=O)C=C[C@]4(C)[C@@]3(F)[C@@H](O)C[C@@]21C,inactive,–
O=C(O)CCCC(=O)O,inactive,–
NCCS(=O)(=O)O,inactive,–
COc1ccc(C(=O)c2ccccc2O)c(O)c1,inactive,–
